Residue numbers refer to the chain shown, from its start. Whole data set: some 16,000 sequences, median “ka relative to ugcaugu” near 0.096, cut for the highest 2% near 0.35. Shown is part of a subset that was picked to be rich in the highest values.

T1: RBFOX1 RRM RbFoxmut (Fox-RRM*) (Homo sapiens, UniProt Q9NWB1 109-208, R118D;E147R;N151S;E152T)
T1 sequence: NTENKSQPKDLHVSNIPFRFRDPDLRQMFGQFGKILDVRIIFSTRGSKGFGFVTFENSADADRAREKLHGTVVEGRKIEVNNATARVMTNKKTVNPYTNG

B1: CCAAUUG (DNA:RNA)
RNA: GGGAGACCGGAAUUCAGAUUGUCCCCAAUUGUUAAAUCCCGUCGUAGCCACCA
DNA 1: CAATCTGAATTCCGGTCTCCC
DNA 2: TGGTGGCTACGACGGGATT
B2: GUGGUAG (DNA:RNA)
RNA: B1 RNA with C25G, C26U, A27G, A28G, U30A
DNA 1: CAATCTGAATTCCGGTCTCCC
DNA 2: TGGTGGCTACGACGGGATT
B3: UUUUCUG (DNA:RNA)
RNA: B1 RNA with C25U, C26U, A27U, A28U, U29C
DNA 1: CAATCTGAATTCCGGTCTCCC
DNA 2: TGGTGGCTACGACGGGATT
B4: UCCUCCG (DNA:RNA)
RNA: B1 RNA with C25U, A27C, A28U, U29C, U30C
DNA 1: CAATCTGAATTCCGGTCTCCC
DNA 2: TGGTGGCTACGACGGGATT
B5: GCCCAGU (DNA:RNA)
RNA: B1 RNA with C25G, A27C, A28C, U29A, U30G, G31U
DNA 1: CAATCTGAATTCCGGTCTCCC
DNA 2: TGGTGGCTACGACGGGATT
B6: GUCGGGG (DNA:RNA)
RNA: B1 RNA with C25G, C26U, A27C, A28G, U29G, U30G
DNA 1: CAATCTGAATTCCGGTCTCCC
DNA 2: TGGTGGCTACGACGGGATT
B7: GGGUCCG (DNA:RNA)
RNA: B1 RNA with C25G, C26G, A27G, A28U, U29C, U30C
DNA 1: CAATCTGAATTCCGGTCTCCC
DNA 2: TGGTGGCTACGACGGGATT
B8: CACCGGG (DNA:RNA)
RNA: B1 RNA with C26A, A27C, A28C, U29G, U30G
DNA 1: CAATCTGAATTCCGGTCTCCC
DNA 2: TGGTGGCTACGACGGGATT
B9: CGGGUUG (DNA:RNA)
RNA: B1 RNA with C26G, A27G, A28G
DNA 1: CAATCTGAATTCCGGTCTCCC
DNA 2: TGGTGGCTACGACGGGATT
B10: CGGGGGG (DNA:RNA)
RNA: B1 RNA with C26G, A27G, A28G, U29G, U30G
DNA 1: CAATCTGAATTCCGGTCTCCC
DNA 2: TGGTGGCTACGACGGGATT
B11: CGGGUCG (DNA:RNA)
RNA: B1 RNA with C26G, A27G, A28G, U30C
DNA 1: CAATCTGAATTCCGGTCTCCC
DNA 2: TGGTGGCTACGACGGGATT
B12: GGGGUUG (DNA:RNA)
RNA: B1 RNA with C25G, C26G, A27G, A28G
DNA 1: CAATCTGAATTCCGGTCTCCC
DNA 2: TGGTGGCTACGACGGGATT
B13: GGGUUAA (DNA:RNA)
RNA: B1 RNA with C25G, C26G, A27G, A28U, U30A, G31A
DNA 1: CAATCTGAATTCCGGTCTCCC
DNA 2: TGGTGGCTACGACGGGATT
B14: GGGGUCG (DNA:RNA)
RNA: B1 RNA with C25G, C26G, A27G, A28G, U30C
DNA 1: CAATCTGAATTCCGGTCTCCC
DNA 2: TGGTGGCTACGACGGGATT
B15: GGGGGGG (DNA:RNA)
RNA: B1 RNA with C25G, C26G, A27G, A28G, U29G, U30G
DNA 1: CAATCTGAATTCCGGTCTCCC
DNA 2: TGGTGGCTACGACGGGATT
B16: GGGUUGA (DNA:RNA)
RNA: B1 RNA with C25G, C26G, A27G, A28U, U30G, G31A
DNA 1: CAATCTGAATTCCGGTCTCCC
DNA 2: TGGTGGCTACGACGGGATT
B17: CGGUUGA (DNA:RNA)
RNA: B1 RNA with C26G, A27G, A28U, U30G, G31A
DNA 1: CAATCTGAATTCCGGTCTCCC
DNA 2: TGGTGGCTACGACGGGATT
B18: UAAGAGC (DNA:RNA)
RNA: B1 RNA with C25U, C26A, A28G, U29A, U30G, G31C
DNA 1: CAATCTGAATTCCGGTCTCCC
DNA 2: TGGTGGCTACGACGGGATT
B19: GACCGCG (DNA:RNA)
RNA: B1 RNA with C25G, C26A, A27C, A28C, U29G, U30C
DNA 1: CAATCTGAATTCCGGTCTCCC
DNA 2: TGGTGGCTACGACGGGATT
B20: GCACUUC (DNA:RNA)
RNA: B1 RNA with C25G, A28C, G31C
DNA 1: CAATCTGAATTCCGGTCTCCC
DNA 2: TGGTGGCTACGACGGGATT

This assay addresses T1, RBFOX1 RRM RbFoxmut (Fox-RRM*). Description: EMSA; HiTS-Eq, 1 nM pool, 10 min; buffer printed only for the single-RNA assays: 10 mM Tris pH 7.5, 150 mM NaCl, 3.4 mM EDTA, 0.001% NP-40, 30 C. The following applies: tags: His6 N-terminal (pET28a); label: 5' 32P. Summed up:
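Relative association constants, normalised to the cognate motif, were derived by comparing read counts of each RNA species with those of the control reaction. The RNA sequenced was the free fraction, separated by 8% native PAGE after a 10 min equilibration in 50 µL of 1 nM 5′-radiolabelled RNA (7 randomized nucleotides) with increasing concentrations of purified wild-type or mutant RbFox RRM.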
Consider B1, for which the binding signal was 0.0976 KA relative to UGCAUGU.
B2: the binding signal is 0.181 KA relative to UGCAUGU.
In the case of B3 it was 0.0689 KA relative to UGCAUGU; in that of B4, 0.0609 KA relative to UGCAUGU; in that of B5, 0.102 KA relative to UGCAUGU.
In the case of B6 it was 0.101 KA relative to UGCAUGU; in that of B7, 0.238 KA relative to UGCAUGU; in that of B8, 0.0671 KA relative to UGCAUGU.
In the case of B9 it was 0.66 KA relative to UGCAUGU; in that of B10, 0.0805 KA relative to UGCAUGU.
Regarding B11, the binding signal was 0.259 KA relative to UGCAUGU.
In the case of B12, the binding signal is 0.609 KA relative to UGCAUGU.
For B13, the binding signal is 0.0954 KA relative to UGCAUGU.
The result for B14 reads 0.357 KA relative to UGCAUGU; that for B15, 0.0675 KA relative to UGCAUGU.
The result for B16 reads 0.356 KA relative to UGCAUGU.
In the case of B17 it was 0.139 KA relative to UGCAUGU; in that of B18, 0.0654 KA relative to UGCAUGU.
On to B19, for which the binding signal was 0.101 KA relative to UGCAUGU.
In the case of B20, the binding signal was 0.0473 KA relative to UGCAUGU.

(Values after article PMC9911399, “Two distinct binding modes provide the RNA-binding protein RbFox with extraordinary sequence specificity”.)
